Laboratory results as given in the supplement of paper PMC10037445.
Over roughly 2,900 compounds, “NF-kB SEAP reporter activity, fold change vs agonist alone” has its median near 0.99; the highest 2% begin near 2.6. For the sample, the highest values were picked, then their nearest neighbours and some compounds at random.

Columns and labels:
[1] = tested on: RAW-Dual; assay: NF-kB SEAP reporter activity, fold change vs agonist alone; cytotoxicity flag (confluency mask): not cytotoxic; higher = enhanced NF-kB activity
Outline: (§1)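 After 50 nL of library stock was delivered by pin tool to RAW-Dual macrophages (50,000 cells/well, DMEM, 384-well plates), a PRR agonist was added 1 h later and the plates were kept at 37 °C, 5% CO2. Twenty hours later, IRF was read from supernatant by QuantiLuc luminescence and NF-κB by QuantiBlue absorbance at 620 nm. Reporter activity is stated as fold change over agonist-alone wells. Wells with IncuCyte confluency under 70% of agonist controls in both mask sets were counted as cytotoxic.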

[2] = tested on: RAW-Dual; assay: NF-kB SEAP reporter activity, fold change vs agonist alone; higher = enhanced NF-kB activity; settings: cytotoxicity flag (confluency mask): not cytotoxic
Outline: as §1

[3] = agonist: ODN 1826 (TLR9) 0.5 ug/mL
[4] = agonist: Pam2CSK4 (TLR2/6) 0.1 ug/mL
[5] = agonist: Pam3CSK4 (TLR2/1) 0.1 ug/mL
[6] = library stock concentration (final ~1000-fold dilution): 10 mM, agonist: Imiquimod (TLR7) […]
[7] = library stock concentration (final ~1000-fold dilution): 10 mM, agonist: MPLA (TLR4) […]

SMILES: CN(C/C=C/C#CC(C)(C)C)Cc1cccc2ccccc12.Cl (library stock concentration (final ~1000-fold dilution): 10 mM)
- NF-kB SEAP reporter activity ([1]; agonist: LPS (TLR4) 0.1 ug/mL): 3.51
- NF-kB SEAP reporter activity [1, 3]: 0.849
- NF-kB SEAP reporter activity [1, 4]: 0.948
- NF-kB SEAP reporter activity [1, 5]: 1.3

SMILES: CN(C/C=C/C#CC(C)(C)C)Cc1cccc2ccccc12
- NF-kB SEAP reporter activity [2, 6]: 1.6
- NF-kB SEAP reporter activity [2, 7]: 2.02

SMILES: CN(C/C=C/C#CC(C)(C)C)Cc1cccc2ccccc12 (library stock concentration (final ~1000-fold dilution): 10 mM)
- NF-kB SEAP reporter activity ([1]; agonist: LPS (TLR4) 0.1 ug/mL): 4.26
- NF-kB SEAP reporter activity [1, 3]: 0.849
- NF-kB SEAP reporter activity [1, 4]: 0.95
- NF-kB SEAP reporter activity [1, 5]: 1.44

SMILES: COc1cc2c(cc1OC)CN(C(=O)/C=C/c1c(-c3ccccc3)n(C)c3ncccc13)CC2.Cl (library stock concentration (final ~1000-fold dilution): 10 mM)
- NF-kB SEAP reporter activity ([1]; agonist: LPS (TLR4) 0.1 ug/mL): 1.15
- NF-kB SEAP reporter activity [1, 3]: 1.14
- NF-kB SEAP reporter activity [1, 4]: 1.15
- NF-kB SEAP reporter activity [1, 5]: 1.18

SMILES: COc1cc2c(cc1OC)CN(C(=O)/C=C/c1c(-c3ccccc3)n(C)c3ncccc13)CC2.Cl
- NF-kB SEAP reporter activity [2, 6]: 1
- NF-kB SEAP reporter activity [2, 7]: 1.02

SMILES: CNC1CN(c2ccc3c(=O)c(C(=O)O)cn(-c4nccs4)c3n2)CC1OC.Cl (stereo unspecified)
- NF-kB SEAP reporter activity ([2]; library stock concentration (final ~1000-fold dilution): 2 mM, agonist: Imiquimod (TLR7) […]): 1.12
- NF-kB SEAP reporter activity ([2]; library stock concentration (final ~1000-fold dilution): 2 mM, agonist: MPLA (TLR4) […]): 0.968

SMILES: CNC1CN(c2ccc3c(=O)c(C(=O)O)cn(-c4nccs4)c3n2)CC1OC.Cl (stereo unspecified) (library stock concentration (final ~1000-fold dilution): 2 mM)
- NF-kB SEAP reporter activity ([1]; agonist: LPS (TLR4) 0.1 ug/mL): 1.11
- NF-kB SEAP reporter activity [1, 3]: 1.56
- NF-kB SEAP reporter activity [1, 4]: 1.32
- NF-kB SEAP reporter activity [1, 5]: 1.18

SMILES: Br.CN(C)CCCC1(c2ccc(F)cc2)OCc2cc(C#N)ccc21 (stereo unspecified) (library stock concentration (final ~1000-fold dilution): 10 mM)
- NF-kB SEAP reporter activity ([1]; agonist: LPS (TLR4) 0.1 ug/mL): 1.15
- NF-kB SEAP reporter activity [1, 3]: 0.889
- NF-kB SEAP reporter activity [1, 4]: 0.786
- NF-kB SEAP reporter activity [1, 5]: 0.857

SMILES: Br.CN(C)CCCC1(c2ccc(F)cc2)OCc2cc(C#N)ccc21 (stereo unspecified)
- NF-kB SEAP reporter activity [2, 7]: 1.01

SMILES: CCOc1cc(C(CS(C)(=O)=O)N2C(=O)c3cccc(NC(C)=O)c3C2=O)ccc1OC (stereo unspecified)
- NF-kB SEAP reporter activity [2, 6]: 1.12
- NF-kB SEAP reporter activity [2, 7]: 1.26

SMILES: CCOc1cc(C(CS(C)(=O)=O)N2C(=O)c3cccc(NC(C)=O)c3C2=O)ccc1OC (stereo unspecified) (library stock concentration (final ~1000-fold dilution): 10 mM)
- NF-kB SEAP reporter activity ([1]; agonist: LPS (TLR4) 0.1 ug/mL): 1.59
- NF-kB SEAP reporter activity [1, 3]: 1.87
- NF-kB SEAP reporter activity [1, 4]: 1.47
- NF-kB SEAP reporter activity [1, 5]: 1.72

SMILES: N=C(N)NCCCC(N)C(=O)NCC(=O)NC(CC(=O)O)C(=O)O (stereo unspecified) (library stock concentration (final ~1000-fold dilution): 10 mM water)
- NF-kB SEAP reporter activity ([1]; agonist: LPS (TLR4) 0.1 ug/mL): 1.41
- NF-kB SEAP reporter activity [1, 3]: 1.14
- NF-kB SEAP reporter activity [1, 4]: 1.2
- NF-kB SEAP reporter activity [1, 5]: 0.993

SMILES: N=C(N)NCCCC(N)C(=O)NCC(=O)NC(CC(=O)O)C(=O)O (stereo unspecified)
- NF-kB SEAP reporter activity ([2]; library stock concentration (final ~1000-fold dilution): 10 mM water, agonist: Imiquimod (TLR7) […]): 0.924
- NF-kB SEAP reporter activity ([2]; library stock concentration (final ~1000-fold dilution): 10 mM water, agonist: MPLA (TLR4) […]): 1.06

SMILES: [O-][n+]1cccc(-c2nc3c(Cl)cccc3cc2C(Nc2ncnc3cccnc23)C(F)(F)F)c1 (stereo unspecified)
- NF-kB SEAP reporter activity [2, 6]: 0.648
- NF-kB SEAP reporter activity [2, 7]: 1.56

SMILES: [O-][n+]1cccc(-c2nc3c(Cl)cccc3cc2C(Nc2ncnc3cccnc23)C(F)(F)F)c1 (stereo unspecified) (library stock concentration (final ~1000-fold dilution): 10 mM)
- NF-kB SEAP reporter activity ([1]; agonist: LPS (TLR4) 0.1 ug/mL): 2.33
- NF-kB SEAP reporter activity [1, 3]: 1.3
- NF-kB SEAP reporter activity [1, 4]: 0.992
- NF-kB SEAP reporter activity [1, 5]: 1.38

SMILES: CC(C)=CC(C)C[C@](C)(O[C@@H]1O[C@H](CO)[C@@H](O)[C@H](O)[C@H]1O)[C@H]1CC[C@]2(C)C3CCC4C(C)(C)C(O[C@@H]5O[C@H](CO)[C@@H](O)[C@H](O)[C@H]5O[C@@H]5O[C@H](CO)[C@@H](O)[C@H](O)[C@H]5O)CC[C@]4(C)C3C[C@H](O)[C@@H]12 (stereo partly specified) (library stock concentration (final ~1000-fold dilution): 10 mM)
- NF-kB SEAP reporter activity ([1]; agonist: LPS (TLR4) 0.1 ug/mL): 1.18
- NF-kB SEAP reporter activity [1, 3]: 1.06
- NF-kB SEAP reporter activity [1, 4]: 1.04
- NF-kB SEAP reporter activity [1, 5]: 1.04

SMILES: CC(C)=CC(C)C[C@](C)(O[C@@H]1O[C@H](CO)[C@@H](O)[C@H](O)[C@H]1O)[C@H]1CC[C@]2(C)C3CCC4C(C)(C)C(O[C@@H]5O[C@H](CO)[C@@H](O)[C@H](O)[C@H]5O[C@@H]5O[C@H](CO)[C@@H](O)[C@H](O)[C@H]5O)CC[C@]4(C)C3C[C@H](O)[C@@H]12 (stereo partly specified)
- NF-kB SEAP reporter activity [2, 6]: 0.936
- NF-kB SEAP reporter activity [2, 7]: 1.05
